Experimental data taken from PubChem BioAssay AID1259343 (VanderVen Lab, College of Veterinary Medicine, Cornell …, 2017).
The whole screen tested about 6,200 compounds, of which about 2,900 (47%) were called active. So high a share suggests a set chosen from earlier hits. The list shows a part of the results. A number with no mark means an inactive call. Rule as the data show it: active = inhibition above about 50%; inactive = the rest.

Experiment: Mycobacterium tuberculosis growth inhibition, primary screen (AID 1259343)
Conditions: inhibition: at 10 µM, active compounds read high; outcome: 10 uM

Structure (SMILES)	inhibition
CC(C)CSc1ncnc2c1cnn2-c1ccccc1	59.5% (active)
CCC1CCCCN1S(=O)(=O)c1ccc(C(=O)Nc2nnc(CSC)o2)cc1 (stereo not drawn)	99.6% (active)
OCCN=Cc1cn(-c2ccccc2)nc1-c1ccc(Cl)cc1	59.3% (active)
CC(C)c1ccc(-c2nnc(N)s2)cc1	72.1% (active)
Fc1ccc(CN2CCN(c3cc(Oc4ccc(F)cc4Cl)ncn3)CC2)cc1	39.7%
CCOc1ccc(C=C2N=C(C(C)(C)C)OC2=O)cc1OC	23.4%
COc1c(Br)cc(Cl)cc1NCc1c(C)noc1C	14%
COCC(O)CN(C)C(=O)c1ccc(Oc2cccc(Br)c2)nc1 (stereo not drawn)	85% (active)
O=C(O)CC1(CC(=O)Nc2cc(C(F)(F)F)cc(C(F)(F)F)c2)CCCCC1	88.4% (active)
Cc1cnc(NC(=O)C(C)Oc2cccc(Cl)c2)s1 (stereo not drawn)	9.6%
Cc1c(N)c(C)c([N+](=O)[O-])c(C)c1[N+](=O)[O-]	-53.9%
COc1cccc(-c2noc(CSc3ncnc4sccc34)n2)c1	98.8% (active)
CCCCCNc1ncnc2sc3c(c12)CCCC3	-24.3%
Fc1ccc(OCc2noc(-c3cccs3)n2)c(Br)c1	-15.9%
O=C(/C=C/c1ccc(O)c(O)c1)OCCc1ccccc1	102% (active)
O=C(NCC1CCCCN1)c1cc(OCC(F)(F)F)ccc1OCC(F)(F)F (stereo not drawn)	84.3% (active)
O=C1c2ccccc2C(=O)c2oc(-c3cc([N+](=O)[O-])cc([N+](=O)[O-])c3)nc21	61.8% (active)
O=C(CCl)N1CCN(Cc2cccc3ccccc23)CC1	71.9% (active)
COC(=O)c1ccc2c(c1)S(=O)(=O)N(C1CCCCC1C)C2=O (stereo not drawn)	81.4% (active)
Cc1ccc(CCC2CCN(C(C)C(=O)Nc3ccc(S(N)(=O)=O)cc3)CC2)cc1 (stereo not drawn)	3.86%
CCCCNC(=O)c1ccc(C)c(OCC)c1	-17.8%
C=CCN=c1scc(-c2ccccc2)n1N=Cc1ccccn1	20.3%
O=C(Nc1cccc(-c2cccc(F)c2)c1)C1CCN(Cc2cccs2)CC1	36.5%
CC1CCN(S(=O)(=O)NCCc2ccccc2F)CC1	82.6% (active)
S=C(Nc1ccccc1)Nc1nncs1	15.5%

Structure (SMILES)	inhibition
Cc1nn(-c2ccccc2)c2[nH]cc(C(=O)NCc3ccccc3)c(=O)c12	51.6% (active)
CCOC(=O)C(C)Oc1ccc2c(=O)c(Oc3ccc(OCC)cc3)coc2c1 (stereo not drawn)	22.8%
CN(Cc1ccc2nsnc2c1)Cc1nc(COc2ccccc2)no1	65.2% (active)
COC(=O)c1ccccc1NCc1cc(=O)oc2cc(O)c(O)cc12	75.9% (active)
Cc1ccc(C(=O)Nc2ccccc2SCC(F)(F)F)cc1	45.2%
O=S(=O)(Nc1ccc(C(F)(F)F)cc1)c1cccc(Cl)c1	22.9%
O=C1/C(=C\c2ccc(O)c(Cl)c2)CS(=O)(=O)C/C1=C/c1ccc(O)c(Cl)c1	-0.82%
COc1ccc(-c2cnnc(NCCC3=CCCCC3)n2)c(OC)c1	inactive
O=C(NCC1CCCc2ccccc21)c1ccccn1 (stereo not drawn)	3.26%
CCc1ccc(S(=O)(=O)c2cnc3ccc(C)cc3c2N2CCC3(CC2)OCCO3)cc1	67.2% (active)
COc1ccc(CCC(=O)NNc2cccc(Cl)c2)cc1Br	98.9% (active)
O=C1OCC(CO)(CO)N=C1NNc1ccc(Cl)cc1	81.8% (active)
N#CC(C#N)=C1C=C2C=C(N3CCCCC3)CCC2CC1 (stereo not drawn)	49%
CS(=O)(=O)c1ccc([C@@H](O)[C@@H](CO)NC(=O)C(Cl)Cl)cc1	44.5%
CNc1ncc(CN(C)c2nccc(CCC(F)(F)F)n2)cn1	55.3% (active)
S=c1oc(-c2sc3ccccc3c2Cl)nn1CN1CCOCC1	1.82%
O=C1C=C(Nc2ccc3ccccc3c2)CCC1	89.7% (active)
O=C(C=Cc1ccco1)NCc1ccc(F)cc1	72.3% (active)
Cc1nc(NC(=O)C2CC2)sc1Cc1ccccc1Cl	32.1%
CC12CCC(CC1=NNc1nc3ccccc3o1)C2(C)C (stereo not drawn)	83.6% (active)
CCOC(=O)c1sc2nc(C)nc(NCC(C)C)c2c1C	-22.6%
O=C(C=Cc1cccs1)c1cccs1	15.1%
COc1ccc(CNC(=O)Nc2ncc([N+](=O)[O-])s2)cc1	11.6%
Cc1cc(C2=NNC(=NC3CCCC3)SC2)c(C)n1Cc1ccco1	99.4% (active)
CCCc1cc(NCC2CCCO2)n2nc3nc(C)cc(C)c3c2n1 (stereo not drawn)	98.6% (active)

Structure (SMILES)	inhibition
Cc1cc(NC(=O)C(C)Oc2ccccc2)n(-c2nc3c(c(=O)[nH]2)CCC3)n1 (stereo not drawn)	100% (active)
Cc1cc(C)nc(Nc2nc(C(N)Cc3ccc(Cl)cc3)cs2)n1 (stereo not drawn)	73.2% (active)
Brc1ccccc1CNCC1COc2ccccc2O1 (stereo not drawn)	-26.4%
O=C(NC1CC1)c1c(NC(=O)C23CC4CC(CC(C4)C2)C3)sc2c1CCCC2	41.1%
CC(NCc1ccc(C(C)(C)C)cc1)c1ccc(S(C)(=O)=O)cc1 (stereo not drawn)	59.5% (active)
CCCCn1c(O)c(C=Nc2ccccc2C(=O)O)c(C)c(C#N)c1=O	-10.6%
CC1CC1C(=O)NCc1ccc(Oc2ccc(F)cc2)cc1 (stereo not drawn)	-11.6%
CN(Cc1ccc(C(N)=O)cc1)Cc1ccccc1Br	17.4%
CCCCSc1n[nH]c(=S)s1	-27%
CCOC(=O)C1=C(C)N(c2ccc3c(c2)OCCO3)C(=S)NC1c1cccc(F)c1 (stereo not drawn)	1.48%
O=C(Nc1nnc(-c2ccc(Cl)cc2)o1)c1ccncc1	21.6%
c1csc(-c2nc(SCC3COc4ccccc4O3)n[nH]2)c1 (stereo not drawn)	-27.5%
CC(C)c1cccc(N(C)Cc2cncn2C)c1	42.1%
Cc1cc(C)nc(Nc2cccc(OCc3nc(-c4cccs4)no3)c2)n1	29.2%
CN(Cc1ccc(Br)s1)C(=O)c1ccccc1O	89.5% (active)
COC(=O)Cc1ccc(NC(=O)c2cnccn2)cc1	87.5% (active)
O=c1nc(SC/C=C/c2ccccc2)nc2ccccn12	-19.1%
O=C(O)c1cc(Oc2ccc([N+](=O)[O-])cc2)cc(Oc2ccc([N+](=O)[O-])cc2)c1	60.2% (active)
COc1ccc(-c2cnnc(N3CCC(c4ccccc4Cl)C3)n2)cc1 (stereo not drawn)	inactive
CCc1sc(-c2nnc(-c3cccc(OC)c3)o2)cc1C	52.4% (active)
O=C(O)c1ccc(Oc2cc(Cl)ccc2Cl)cc1	45.5%
CCOc1ccc(OCCCOc2ccc(I)cc2)cc1	92.8% (active)
CC(C)CCNC(=O)c1c(O)nc2sccn2c1=O	89.6% (active)
COc1ccc(-c2nn3c(nc2=O)-c2ccccc2NC3C(C)C)cc1 (stereo not drawn)	inactive
COc1ccc(Nc2nc3c(C)cccn3c(=O)c2/C=N\Nc2ccccc2)cc1	88.8% (active)

Structure (SMILES)	inhibition
CC(C)Oc1ccc(CNC(=O)c2cc(Cl)ccc2F)cn1	-0.38%
O=C(CCC(=O)c1ccc(-c2ccccc2)cc1)NC1=NCCS1	33.8%
CCc1cccc2c(C(=O)CSc3nnc(-c4cccnc4)o3)c[nH]c12	63.8% (active)
c1ccc(CNc2nc(-c3ccccc3)nc3ccccc23)cc1	-8.46%
Cc1nn(CC(O)COc2ccc3c(c2)CCC3)c(C)c1C (stereo not drawn)	74.7% (active)
CCCCS(=O)(=O)NCCOc1ccc(C)cc1	75% (active)
Cc1ccc(OCCN(C)C(=O)CCc2nnc(CCc3c[nH]c4ccccc34)o2)cc1	44.4%
C=C(C)CN=c1scc(C)n1N=Cc1sccc1C	21.6%
Cn1ccc(C(=O)NCCc2ccc(OCc3ccccc3)cc2)cc1=O	65.2% (active)
Oc1c(C(c2ccc(Br)cc2)N2CCCC2)ccc2cccnc12 (stereo not drawn)	77.3% (active)
CC(C)(CNC(=O)c1ccccn1)c1ccccc1	65.7% (active)
COC(=O)c1cc(-c2ccc(OC)cc2)on1	30.9%
CCc1ccc(CN(C)C(=O)c2cc(COc3ccc(OC)cc3Cl)on2)nc1	73% (active)
CCCC(Nc1nc(-c2cccnc2)nc2c1cnn2C)c1cccs1 (stereo not drawn)	27.3%
Cc1cc(=O)[nH]c(-n2nc(C)cc2NC(=O)COc2ccc(F)cc2)n1	99.8% (active)
Clc1cccc(OCOCOc2cccc(Cl)c2)c1	1.77%
O=C(Nc1ccccc1)C1CSCN1S(=O)(=O)c1ccc(Cl)cc1C(F)(F)F (stereo not drawn)	-4.72%
Cc1ccc(C(O)c2ncc(-c3cccc(F)c3)[nH]2)cc1 (stereo not drawn)	11.8%
CC(C)N1C(=O)C(=NN2C(=O)CSC2=S)c2ccccc21	-42.2%
O=S(=O)(NCCCCOc1ccc(Cl)cc1)c1cccc(F)c1	88.5% (active)
CN(Cc1cnc2ccccn12)C(=O)c1cc(COc2cncc(Cl)c2)on1	62.9% (active)
CC(C(=O)Nc1ccc(C#N)cc1)N1CC=C(c2ccccc2)CC1 (stereo not drawn)	49.1%
N#CC(C#N)=NNc1ccc(SC(F)F)cc1	82.4% (active)
